Measured values taken from PubChem BioAssay AID1466 (National Center for Advancing Translational Sciences (NCATS), 2008).
Out of some 200,000 compounds screened, about 10 (0.005%) were called active. Another 8% or so got no clear call; they are omitted. Shown is part of a subset that was picked to be rich in actives. Unmarked numbers belong to inactive results. Calls follow the shape of the dose curve; as a rule, active = well fitted inhibition curve with a large enough effect; inconclusive = small, poorly fitted or top-dose-only effect, or effect the other way, or another doubt; inactive = no such curve, though single readings can be large or run the other way.

Biological target: Lysosomal alpha-glucosidase (Homo sapiens) (UniProt P10253)
Experiment: qHTS Assay for Inhibitors of Human alpha-Glucosidase as a Potential Chaperone Treatment of Pompe Disease;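 as to activity change, negative = inhibition: plate controls were uninhibited enzyme wells for no effect and no-enzyme background for full effect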
Settings: purified human GAA, 4-MU-alpha-glucoside fluorescence; series mostly up to 76.9 µM; activity change, negative = inhibition: at the top concentration
Excerpt: NIH Chemical Genomics Center [NCGC] NIH Molecular Libraries Probe Production centers Network [MLPCN] MLPCN Grant: 1R03MH084841-01 Assay Submitter (PI): Wei Zheng NCGC Assay Overview: Alpha-glucosidase is responsible for hydrolysis of terminal, non-reducing 1,4-linked alpha-D-glucose residues with release of alpha-D-glucose. It is a lysosomal hydrolase that is required for the degradation of a small percentage (1-3%) of cellular glycogen in human. Deficiency of this enzyme results in glycogen-storage disease type II (GSDII), also referred to as Pompe disease, an autosomal recessive disorder. Structurally normal glycogen is accumulated in lysosomes and cytoplasm in affected patients, primarily in muscle tissues. Excessive glycogen storage within lysosomes may interrupt normal functioning of other organelles and leads to cellular injury. In turn, this leads to enlargement and dysfunction of the entire organ involved (eg, cardiomyopathy and muscle weakness). It has reported that the improper folding and trafficking of alpha-glucosidase resulting from the genetic mutations may account for a significant number of Pompe patients. […] We optimized this alpha-glucosidase assay in 1536-well plate format for identifying the novel small molecule inhibitors with the structures other than the sugar analogs in order to develop the new pharmacological chaperones.
NCGC Assay Protocol Summary: This is a fluorogenic enzyme assay with 4-methylumbelliferyl-alpha-D-[…] as the substrate and human alpha-glucosidase as the enzyme preparation. Upon the hydrolysis of this fluorogenic substrate, the resulting product, 1. 4-methyllumbelliferone, can be excited at 365 nm and emits at 440 nm which can be detected by a standard fluorescence plate reader. Data were normalized to the controls for basal activity (without enzyme) and 100% activity (with enzyme). In the AC50 values were determined from concentration-response data modeled with the standard Hill equation. Assay buffer: 50 mM citric acid (titrated with potassium phosphate to pH 5.0), 0.005% Tween-20, pH 5.0. (pH 5.0 is an optimal condition for this enzyme assay) 1536-well assay protocol for the human alpha-glucosidase: (1) Add 2 ul/well of enzyme (4 nM final) (2) Add 23 nL compounds in DMSO solution. The final titration was 0.7 nM to 77 uM. (3) Add 1 ul of substrate (400 uM final) (4) Incubate at room temperature for 20 min. (5) Add 2 ul stop solution (1M NaOH and 1M Glycine mixture, pH 10) (6) Detect the assay plate in a ViewLux plate reader (PerkinElmer) with Ex=365 nm and Em=440nm. Keywords: Alpha-glucosidase, Pompe Disease, pharmacological chaperone, chaperone therapy, high throughput screening, alpha-glucosidase inhibitor, MLSMR, MLSCN, NIH Roadmap, qHTS and NCGC
Potency is read from the fitted curve at half-maximal effect.

Structure (SMILES)	activity change, negative = inhibition [%]	Potency
CCN1CC2C3CCC(C)(O3)C2C1 (stereo not given)	-14.9	–
CCOP(=O)(OCC)C(NC(=O)c1ccc(OC)cc1)C(Cl)(Cl)Cl (stereo not given)	-14.7	–
Cc1cc(/C=C2/C(=O)NC(=O)N(Cc3ccco3)C2=O)c(C)n1-c1ccc(C(=O)O)cc1	–	31.6 µM (active)
Cc1ccc(-n2c(C)cc(/C=C3\C(=O)NC(=O)N(C)C3=O)c2C)cc1C	2.84	–
Cc1c(C(=O)O)cccc1-n1c(C)cc(/C=C2\C(=O)NC(=O)N(c3ccc4c(c3)OCO4)C2=O)c1C	2.1	–
